# The source made the active and inactive calls. Unless noted, the rule behind the calls is not given here.
# What was measured:
# [1] = anti-His antibody binders, primary screen, artefact control for SMM control protein annotation, biochemical, small-molecule microarray, 635 nm fluorescence (AID 1128); details: anti-His Alexa647 antibody binding, higher = more signal;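 note: score merges feature fluorescence with signal-to-noise for each printed compound spot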
# [2] = test system: Human papillomavirus type 1a E7 protein (residues 1-88); experiment: HPV1a E7 small-molecule binders, primary screen, biochemical, small-molecule microarray, residues 1-88, 635 nm (AID 1129); details: small-molecule microarray binding, fluorescence 635 nm; higher = more signal
# [3] = target: Focal adhesion kinase 1 (Homo sapiens) (UniProt Q05397); experiment: small-molecule microarray binders of FAK, primary screen, biochemical, 635/667 nm fluorescence, BSA, DTT (AID 1130); details: PTK2 binding, 635 nm fluorescence, higher = more signal;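 note: composite of spot emission at 667 nm and signal to noise over triplicate slides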
# [4] = test system: Fibrinogen (Alexa647-labelled); experiment: fibrinogen binders on compound microarrays, profiling panel, artefact control for SMM control-protein annotation, biochemical, small-molecule microarray, 635/667 nm fluorescence (AID 1131); details: fibrinogen-A647 binding fluorescence, higher = more signal;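 note: z-score merges 667 nm fluorescence with per-spot signal-to-noise over triplicate slides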
# [5] = target: Follistatin (Homo sapiens) (UniProt P19883); experiment: follistatin binders on small-molecule microarrays, primary screen, biochemical, small-molecule microarray, 635/667 nm fluorescence (AID 1132); details: FST binding, 635 nm fluorescence, higher = more signal
# [6] = target: Fibroblast growth factor 2 (Homo sapiens) (UniProt P09038); experiment: FGF2 binders on small-molecule microarrays, primary screen, biochemical, small-molecule microarray, 635/667 nm fluorescence (AID 1133); details: small-molecule microarray binding, FGF2, fluorescence 635/667; higher = more signal
# [7] = mitochondrial membrane potential change in A549 cells, profiling panel, cell-based, JC-1 fluorescence, basal, 24 h, 100 nL (AID 1138); details: higher = more signal;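 note: A549 lung adenocarcinoma cells under basal conditions with no added stimulus; test concentration not given here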
# [8] = test system: Lefty1; experiment: Lefty1 binders on small-molecule microarrays, primary screen, biochemical, small-molecule microarray, 635/667 nm fluorescence (AID 1139); details: small-molecule microarray binding, fluorescence 635/667; higher = more signal
# [9] = test system: wheat germ agglutinin (Triticum aestivum), Alexa647-labelled; experiment: wheat germ agglutinin binders on compound microarrays, profiling panel, artefact control for SMM control-protein annotation, biochemical, small-molecule microarray, 635/667 nm fluorescence (AID 1140); details: WGA-A647 binding, 635 nm fluorescence, higher = more signal;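 note: score merges 667 nm feature emission with signal to noise over triplicate slides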
# [10] = target: Luciferin 4-monooxygenase (Photinus pyralis) (UniProt P08659); experiment: firefly luciferase enzyme inhibitors, primary screen, biochemical, luminescence, purified enzyme, 2006 set (AID 1141); details: SteadyGlo luminescence, 30 min, higher = more signal, called active from +8 up or from −8 down;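 note: cell-free assay with purified firefly luciferase at 100 ng per well in PBS; test concentration not given here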
# [11] = test system: Wnt5a (protein binding on small-molecule microarray); experiment: Wnt5a binders on small-molecule microarray, primary screen, biophysical, 635/667 nm fluorescence (AID 1142); details: 635 nm fluorescence, higher = more signal;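 note: fluorescence read at 667 nm with signal to noise per printed feature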
# [12] = cell viability in Huh7 cells, primary screen, cytotoxicity control for HCV replication inhibitor project, CellTiter-Glo luminescence, basal, 48 h (AID 1143); details: Huh7 HCV replicon, higher = more signal, called active from +8 up or from −8 down;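 note: Huh7 hepatoma cells carrying a hepatitis C replication reporter with no stimulus; test concentration not given here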
# [13] = P. aeruginosa biofilm formation inhibitors, primary screen, PAO1 strain, BacTiter-Glo luminescence, LB-PBS (AID 1144); details: 12 h, higher = more signal
# [14] = CREB reporter modulators without forskolin, primary screen, cell-based, PC12, CRE-LacZ reporter, unstimulated (AID 1145); details: no forskolin, luminescence, 4.5 h, higher = more signal, called active from +8 up or from −8 down
# [15] = CREB reporter modulators under forskolin, primary screen, cell-based, PC12, CRE-LacZ reporter, forskolin-stimulated (AID 1146); details: luminescence, 4.5 h, higher = more signal, called active from +8 up or from −8 down;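 note: PC12 cells with 6xCRE LacZ reporter stimulated by forskolin 10 µM; beta-galactosidase reporter signal reflecting CREB driven transcription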
# [16] = target: Streptavidin (Streptomyces avidinii) (UniProt P22629); experiment: streptavidin binders on small-molecule microarray, primary screen, artefact control for SMM compound annotation, biophysical, 635/667 nm fluorescence (AID 1147); details: streptavidin binding, higher = more signal;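 note: signal reflects streptavidin binding to arrayed compounds as a control protein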
# [17] = small-molecule binders of probe aInhba, primary screen, biochemical, small-molecule microarray, 635/667 nm fluorescence (AID 1148); details: higher = more signal;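 note: score merges 667nm spot fluorescence with signal-to-noise for antibody binding to printed compounds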
# [18] = target: Torsin-1A (Homo sapiens) (UniProt O14656); experiment: torsin A binders from cell lysate, primary screen, small-molecule microarray, wild-type, 635/667 nm (AID 1149); details: COS7 hTOR1A-WT lysate, 635 nm fluorescence, higher = more signal
# [19] = target: Torsin-1A (Homo sapiens) (UniProt O14656); experiment: small-molecule binders of mutant TOR1A in lysate, primary screen, cell lysate, small-molecule microarray, COS7 lysate, 635/667 nm fluorescence (AID 1150); details: COS7 hTOR1A mutant lysate, 635 nm fluorescence, higher = more signal;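 note: score pools 667 nm emission and signal to noise measuring lysate protein binding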
# [20] = test system: Sonic hedgehog protein (Shh); experiment: small-molecule binders of Shh protein, primary screen, biochemical, small-molecule microarray, 635/667 nm fluorescence (AID 1151); details: small-molecule microarray binding, 635 nm fluorescence; higher = more signal;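 note: Shh protein binding to compounds spotted on small-molecule microarray slides; score combines spot fluorescence intensity with signal-to-noise across triplicate slides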
# Chain of Luciferin 4-monooxygenase (Photinus pyralis) (P08659 whole entry, looked up): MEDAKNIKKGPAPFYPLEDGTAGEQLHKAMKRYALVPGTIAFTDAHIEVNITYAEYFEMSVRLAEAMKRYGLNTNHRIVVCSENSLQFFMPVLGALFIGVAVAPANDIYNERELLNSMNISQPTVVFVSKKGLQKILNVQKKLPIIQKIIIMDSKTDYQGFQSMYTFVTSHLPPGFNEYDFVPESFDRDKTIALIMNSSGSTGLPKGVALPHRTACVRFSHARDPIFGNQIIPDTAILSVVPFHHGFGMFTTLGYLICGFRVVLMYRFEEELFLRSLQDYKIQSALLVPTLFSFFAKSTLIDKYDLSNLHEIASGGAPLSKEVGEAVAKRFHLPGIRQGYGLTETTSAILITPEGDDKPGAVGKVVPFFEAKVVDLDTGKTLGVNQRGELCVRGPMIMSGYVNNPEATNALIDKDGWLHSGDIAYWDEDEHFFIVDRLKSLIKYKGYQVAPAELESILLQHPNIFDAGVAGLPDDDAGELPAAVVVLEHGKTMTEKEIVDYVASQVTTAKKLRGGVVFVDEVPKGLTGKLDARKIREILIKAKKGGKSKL
# Chain of Torsin-1A (Homo sapiens) (O14656 whole entry, looked up): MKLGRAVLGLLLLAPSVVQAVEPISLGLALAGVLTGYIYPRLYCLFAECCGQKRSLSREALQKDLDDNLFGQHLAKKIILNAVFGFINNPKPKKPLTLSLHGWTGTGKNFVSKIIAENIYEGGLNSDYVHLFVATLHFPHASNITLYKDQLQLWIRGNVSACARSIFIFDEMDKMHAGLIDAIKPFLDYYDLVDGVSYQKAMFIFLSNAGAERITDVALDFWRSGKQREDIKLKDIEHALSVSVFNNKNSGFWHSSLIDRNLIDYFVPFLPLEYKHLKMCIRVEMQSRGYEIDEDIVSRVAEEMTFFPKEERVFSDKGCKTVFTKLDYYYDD
# Chain of Follistatin (Homo sapiens) (P19883 whole entry, looked up): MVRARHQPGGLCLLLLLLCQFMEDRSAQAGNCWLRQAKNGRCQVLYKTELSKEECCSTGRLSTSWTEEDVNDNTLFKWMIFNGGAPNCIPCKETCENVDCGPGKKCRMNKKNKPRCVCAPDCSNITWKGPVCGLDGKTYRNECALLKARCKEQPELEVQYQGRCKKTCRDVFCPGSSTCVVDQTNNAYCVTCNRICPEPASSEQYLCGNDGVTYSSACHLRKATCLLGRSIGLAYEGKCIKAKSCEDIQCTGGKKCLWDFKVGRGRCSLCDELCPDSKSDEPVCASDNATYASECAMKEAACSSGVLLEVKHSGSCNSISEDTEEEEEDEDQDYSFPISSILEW
# Chain of Fibroblast growth factor 2 (Homo sapiens) (P09038 whole entry, looked up): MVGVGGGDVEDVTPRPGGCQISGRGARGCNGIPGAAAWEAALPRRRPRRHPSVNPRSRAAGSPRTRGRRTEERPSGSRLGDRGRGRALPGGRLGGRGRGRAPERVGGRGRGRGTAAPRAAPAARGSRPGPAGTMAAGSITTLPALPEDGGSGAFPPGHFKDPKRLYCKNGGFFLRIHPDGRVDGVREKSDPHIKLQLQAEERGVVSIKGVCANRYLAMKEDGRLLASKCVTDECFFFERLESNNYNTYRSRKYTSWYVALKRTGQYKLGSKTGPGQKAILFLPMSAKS
# Chain of Streptavidin (Streptomyces avidinii) (P22629 whole entry, looked up): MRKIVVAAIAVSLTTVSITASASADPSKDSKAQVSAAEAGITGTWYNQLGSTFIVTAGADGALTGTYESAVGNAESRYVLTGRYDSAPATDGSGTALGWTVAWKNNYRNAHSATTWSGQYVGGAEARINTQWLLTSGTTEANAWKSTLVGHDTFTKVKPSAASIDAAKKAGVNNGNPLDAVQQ
# Chain of Focal adhesion kinase 1 (Homo sapiens) (Q05397 whole entry, looked up): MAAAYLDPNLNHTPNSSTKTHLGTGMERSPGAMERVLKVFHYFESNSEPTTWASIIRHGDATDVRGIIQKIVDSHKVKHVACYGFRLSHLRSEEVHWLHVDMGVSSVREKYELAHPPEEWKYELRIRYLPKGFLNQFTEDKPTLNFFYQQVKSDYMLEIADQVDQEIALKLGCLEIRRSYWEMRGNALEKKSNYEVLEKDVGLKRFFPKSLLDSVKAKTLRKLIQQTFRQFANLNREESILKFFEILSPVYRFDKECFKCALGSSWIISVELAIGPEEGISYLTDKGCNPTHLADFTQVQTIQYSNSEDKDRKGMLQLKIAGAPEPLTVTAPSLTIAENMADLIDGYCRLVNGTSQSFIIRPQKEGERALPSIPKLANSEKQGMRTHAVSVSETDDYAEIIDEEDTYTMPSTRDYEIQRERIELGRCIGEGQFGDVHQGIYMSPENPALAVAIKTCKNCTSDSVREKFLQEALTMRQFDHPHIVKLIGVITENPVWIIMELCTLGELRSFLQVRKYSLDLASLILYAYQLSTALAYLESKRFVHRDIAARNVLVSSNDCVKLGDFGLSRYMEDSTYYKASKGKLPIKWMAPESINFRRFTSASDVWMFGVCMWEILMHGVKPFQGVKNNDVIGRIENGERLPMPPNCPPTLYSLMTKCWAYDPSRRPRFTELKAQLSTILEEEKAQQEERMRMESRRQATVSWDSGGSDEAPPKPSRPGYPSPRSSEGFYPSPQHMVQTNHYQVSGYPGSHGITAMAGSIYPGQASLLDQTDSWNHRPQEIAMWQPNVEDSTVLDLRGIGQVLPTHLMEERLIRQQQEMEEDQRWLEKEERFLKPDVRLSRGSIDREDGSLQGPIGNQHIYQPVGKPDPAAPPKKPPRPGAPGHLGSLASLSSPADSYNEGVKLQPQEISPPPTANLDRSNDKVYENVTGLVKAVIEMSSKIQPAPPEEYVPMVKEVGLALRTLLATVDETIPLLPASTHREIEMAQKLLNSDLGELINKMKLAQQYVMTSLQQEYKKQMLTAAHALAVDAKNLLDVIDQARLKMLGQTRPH
SMILES,composite z-score [1],composite z-score [2],composite z-score [3],composite z-score [4],composite z-score [5],composite z-score [6],z-score [7],composite z-score [8],composite z-score [9],z-score [10],composite z-score [11],z-score [12],z-score [13],z-score [14],z-score [15],composite z-score [16],composite z-score [17],composite z-score [18],composite z-score [19],composite z-score [20]
CC(C)NC(=O)[C@@]1(Cc2ccccc2I)c2ccccc2C(=O)N(Cc2ccccc2Cl)[C@H]1c1ccc(CO)cc1,2.99,1.2,0.252,0.443,1.19,0.566,1.46,0.443,0.858,-0.577 (inactive),0.361,-2.21 (inactive),0.5 (inactive),-0.464 (inactive),-0.0764 (inactive),0.746,-0.0557,0.214,0.891,1
COc1ccccc1CN1C(=O)c2ccccc2[C@@]2(Cc3ccccc3N(CCCN(C)C)C2=O)[C@@H]1c1ccc(CO)cc1,0.583,-0.984,-0.0228,0.253,1.2,0.459,-0.202,0.647,-0.331,-0.278 (inactive),-0.0961,-4.71 (inactive),-0.516 (inactive),-0.0243 (inactive),-0.926 (inactive),0.224,-0.19,-0.0118,0.0265,0.243
CC1CC/C=C\[C@H]2OC34C=CCN(Cn5nnc6ccccc65)C(=O)[C@H]3N(CCCCCO)C(=O)[C@@H]4C2C(=O)O1 (stereo not given in full),0.429,-1.48,-0.281,-2.26,-1.16,-1.69,0.114,-0.425,1.24,0.932 (inactive),-0.613,-1.2 (inactive),-0.989 (inactive),0.0524 (inactive),-0.567 (inactive),-1.76,-0.176,-2.12,-1.12,-0.124
COc1ccc([Si](C)(C)[C@@H]2[C@@H](CCn3cc([C@H](O)c4ccccc4)nn3)O[C@]3(C(=O)N(Cc4cccc(N5CCC5=O)c4)c4ccccc43)[C@H]2C)cc1,0.963,0.227,-0.285,0.119,1.15,1.06,2.21,0.0197,0.187,0.258 (inactive),-0.166,-2.43 (inactive),-1.1 (inactive),-0.272 (inactive),-0.144 (inactive),0.0185,-0.0477,0.423,0.0953,0.71
Cc1ccc(/C=C/C=O)cc1,-0.0082,-0.872,-0.0083,0.698,-0.186,-0.245,0.843,-0.709,0.0368,-1.19 (inactive),-0.355,0.0606 (inactive),0.38 (inactive),-0.141 (inactive),0.243 (inactive),-0.461,-0.176,-1.39,-0.357,-0.327
C#CCN1[C@@H](Cc2ccc(O)cc2)C(=O)O[C@H](Cc2ccccc2)[C@@H]1/C=C/C1CC1,-0.0341,-0.521,-0.102,0.123,0.623,0.571,-1.76,0.165,-0.202,-0.407 (inactive),0.0515,-4.07 (inactive),1.75 (inactive),15.1 (active),1.42 (inactive),-0.196,-0.224,0.161,0.364,0.284
O=C1O[C@@H](c2ccccc2)[C@@H](c2ccccc2)N2[C@@H](c3ccc(OCCO)cc3)[C@]3(C(=O)Nc4ccc(C#CC5=CCCCC5)cc43)[C@@H](C(=O)N3CCCCCCC3)[C@H]12,1.41,1.23,1.55,0.772,1.39,1.09,-1.02,1.55,1.46,-1.13 (inactive),1.18,-2.05 (inactive),-0.334 (inactive),0.568 (inactive),0.509 (inactive),2.92,1.93,1.58,2.02,1.37
[N-]=[N+]=Nc1ccccc1C[C@@]1(C(=O)N2CCCCC2)N=C(c2ccc(OCCCO)cc2)O[C@@H]1c1ccccc1,1.63,1.2,0.98,0.95,0.72,0.11,1.13,-0.322,1.31,-2.98 (inactive),0.46,-5.13 (inactive),-0.682 (inactive),2.11 (inactive),-0.0605 (inactive),1.23,0.298,0.417,0.36,0.131
CC=CC(O)C1C=CC2C(=O)N(C)C(=O)C2N1N(c1ccccc1)c1ccccc1 (stereo not given),0.573,-0.226,0.0652,0.241,0.803,-0.024,1.32,0.212,0.318,1.36 (inactive),0.16,0.695 (inactive),0.305 (inactive),-0.326 (inactive),0.493 (inactive),0.29,0.0536,2.7,1.3,0.306
[N-]=[N+]=NCc1ccccc1[C@H]1OC(c2ccc(OCCCO)cc2)=N[C@@]1(Cc1ccccc1)C(=O)N1CCCCC1,0.777,1.23,0.795,1,1.45,1.52,0.779,0.944,0.834,0.486 (inactive),1.5,-5.29 (inactive),0.437 (inactive),-0.16 (inactive),0.357 (inactive),0.733,0.204,0.178,0.392,0.413
C[N+](C)(C)CCCCCCNC(=O)[C@H]1C[C@H]2C(=O)N[C@@H](Cc3ccccc3)C(=O)N2[C@H]1c1cccc(OCCO)c1,0.357,0.69,0.118,0.22,1.16,1.83,-0.585,1.4,-0.046,0.0538 (inactive),0.385,-0.236 (inactive),-0.278 (inactive),-0.252 (inactive),-0.54 (inactive),-0.563,0.0176,1.12,1.24,2.08

# Reference: PubChem BioAssay
